High-throughput results: PubChem, National Center for Advancing Translational Sciences (NCATS)
TDP1 cell CPT – qHTS for Inhibitors of human tyrosyl-DNA phosphodiesterase 1 (TDP1): qHTS in cells in presence of CPT | 420,000 compounds, 12% hits | chicken DT40 Tdp1-/-;hTDP1 cells + 20 nM CPT, ATP luminescence, 48 h | Potency, µM (highest dose often 46.2 µM), inactives show top-dose activity change, negative = growth inhibition, usual class: inhibitors | AID 686979, 2013; also: % is scaled to controls: 0 for no effect and ±100 for the full control effect; nearly all actives have a fitted effect of over 55% in size
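Chicken DT40 Tdp1-/- cells complemented with human TDP1, 400 cells/well, exposed to compounds plus 20 nM camptothecin for at least 48 h at 37 C; viability read as ATP content by CellTiter-Glo luminescence.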
TDP1 block – qHTS Assay for Inhibitors of Tyrosyl-DNA Phosphodiesterase (TDP1); Tyrosyl-DNA phosphodiesterase 1 (Homo sapiens), Q9NUW8; recombinant TDP1, AlphaScreen DNA substrate cleavage; Potency, µM (top dose mostly 130 µM), for inactives: at the highest dose activity change, negative = inhibition, actives largely listed as inhibitors; 350,000 compounds, 0.28% hits; AID 485290, 2010; also: % is scaled to controls: 0 for no effect and ±100 for the full control effect; nearly all actives have a fitted effect of over 40% in size
Target sequence (Q9NUW8 whole entry, looked up): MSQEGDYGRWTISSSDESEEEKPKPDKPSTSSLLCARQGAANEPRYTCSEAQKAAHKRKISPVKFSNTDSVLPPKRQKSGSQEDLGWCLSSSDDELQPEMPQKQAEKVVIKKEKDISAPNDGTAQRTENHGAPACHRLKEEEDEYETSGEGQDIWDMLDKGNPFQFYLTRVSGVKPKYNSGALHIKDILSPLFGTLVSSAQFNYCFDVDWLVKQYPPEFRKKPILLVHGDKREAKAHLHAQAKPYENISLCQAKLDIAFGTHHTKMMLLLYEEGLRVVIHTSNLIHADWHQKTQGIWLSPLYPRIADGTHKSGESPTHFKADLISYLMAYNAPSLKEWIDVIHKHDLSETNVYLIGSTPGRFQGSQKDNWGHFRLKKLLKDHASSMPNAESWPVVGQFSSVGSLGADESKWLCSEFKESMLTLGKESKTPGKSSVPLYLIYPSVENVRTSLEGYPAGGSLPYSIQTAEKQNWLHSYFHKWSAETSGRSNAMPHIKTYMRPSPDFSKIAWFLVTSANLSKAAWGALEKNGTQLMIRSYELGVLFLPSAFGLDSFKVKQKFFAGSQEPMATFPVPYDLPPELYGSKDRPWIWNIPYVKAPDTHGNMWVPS
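AlphaScreen read-out: signal falls as enzyme removes the 3' tyrosine-FITC from a 5'-biotinylated DNA oligo (15 nM, 5 min, RT). Enzyme was E. coli-made recombinant Tdp1 at 1 nM, exposed to compound for 15 min beforehand; beads 10 ug/ml, 10 min.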
TDP1 cell noCPT – qHTS for Inhibitors of human tyrosyl-DNA phosphodiesterase 1 (TDP1): qHTS in cells in absence of CPT; DT40 Tdp1-/- hTDP1 cells, no CPT, ATP luminescence, 48 h; Potency, µM (titrated, usually from 46.2 µM), for the others: at the highest dose activity change, negative = growth inhibition, actives largely listed as inhibitors; 420,000 compounds, 15% hits; also: % is scaled to controls: 0 for no effect and ±100 for the full control effect; nearly all actives have a fitted effect of over 55% in size
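Chicken DT40 Tdp1-/- cells stably complemented with human TDP1 were seeded at 400 cells/well with DMSO in place of 20 nM camptothecin. After compound pinning, cells grew at least 48 hr at 37 °C; viability read by CellTiter-Glo luminescence.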
ClpP mod – qHTS Assay for Activators of ClpP. 340,000 compounds, 1.9% hits. Potency, µM (highest dose often 57.5 µM), for inactives: top-dose activity change, negative = active. purified B. subtilis ClpP, FRET peptide cleavage, 20 min; active = well fitted falling curve with a large enough effect; inconclusive = small, poorly fitted or top-dose-only effect; inactive = no such curve, though single readings can be large or run the other way; also: the source files actives as falling curves though it sought activators and does not explain the sign; nearly all actives have a fitted effect of over 65% in size
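FRET quenching reversal measured ClpP activation: 10 microg/mL B. subtilis ClpP at pH 8 with the FRET-FV decapeptide, read at 430 nm after 320 nm excitation. The 20-min minus 0-min signal was scaled between DMSO/no-enzyme wells and ADEP (5.8 microM final).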
Numbers without * were called inactive; ! = a repeat was not active. Shown are actives, neighbours in structure and some others; about 17% of the full set was active somewhere. Unless noted, calls follow the shape of the dose curve; as a rule, active = well fitted curve in the direction sought with a large enough effect; inconclusive = small, poorly fitted or top-dose-only effect, or another doubt; inactive = no such curve, though single readings can be large; an effect the other way counts as inactive or inconclusive. Potency is read from the fitted curve at half-maximal effect.

Results for O=C(c1ccccc1)c1cc(Cl)ccc1N1C(=O)C=CC1=O ?
TDP1 cell CPT: 2.3µM*; TDP1 block: 6%; TDP1 cell noCPT: 1.2µM*

Results for CCc1ccc(CN(C)C(=O)c2cc(COc3c(F)cccc3F)on2)cc1 ?
TDP1 cell CPT: 23µM*; TDP1 block: -3%; TDP1 cell noCPT: 16µM*

How did CC(CCc1ccccc1)NC(=O)/C=C/c1ccccc1 (configuration not stated) do in these assays?
TDP1 cell CPT: -6%; TDP1 block: -3%; TDP1 cell noCPT: inconclusive; ClpP mod: -2%

How did CCOC(=O)COc1ccc2c(c1)C(=O)CC(C)(C)O2 do in these assays?
TDP1 cell CPT: 2%; TDP1 block: -6%; TDP1 cell noCPT: -1%; ClpP mod: 28µM*

What do the screens show for `Cc1cc2c(s1)c1cnn(Cc3cc(C(F)(F)F)cc(Cl)c3F)c(=O)c1n2C`?
TDP1 block: -6%

What do the screens show for `CCc1ccccc1Nc1nn2c(=O)c3ccc(C(=O)NC(C)c4ccccc4)cc3nc2s1` (configuration not stated)?
TDP1 cell CPT: 15µM*; TDP1 block: 6%; TDP1 cell noCPT: 15µM*; ClpP mod: -7%

Results for C=CCOCCN(CC)CC ?
TDP1 cell CPT: 27%; TDP1 block: 3%; TDP1 cell noCPT: 6%

Results for COCCNC(=O)CCc1c(C)n(C)c2cc(-c3cc(OC)c(OC)c(OC)c3)nn2c1=O ?
TDP1 cell CPT: -6%; TDP1 block: 4%; TDP1 cell noCPT: 1%; ClpP mod: -3%

Results for CCC(Sc1nnc2c(n1)[nH]c1ccccc12)C(=O)Nc1nnc(C(C)C)s1 (configuration not stated) ?
TDP1 cell CPT: inconclusive; TDP1 block: 0%; TDP1 cell noCPT: inconclusive; ClpP mod: -2%

How did COC(=O)[C@H](Cc1ccccc1)NC(=O)[C@]1(C)C[C@H]1[C@H](NC(=O)OCc1ccccc1)c1ccccc1 do in these assays?
TDP1 block: 7%

How did C/C(=N/Nc1nc(-c2ccccc2)cc(-c2ccccc2)n1)c1ccc(N)cc1 do in these assays?
TDP1 block: -5%

How did COc1cc(NC(=O)c2cc(Br)cc(C)c2OC)ccc1NC(=O)C(C)C do in these assays?
TDP1 cell CPT: inconclusive; TDP1 block: 2%; TDP1 cell noCPT: 23µM*

What do the screens show for `CN1CCN(c2ncc3ncc(=O)n(C4CC4)c3n2)CC1`?
TDP1 cell CPT: -10%; TDP1 cell noCPT: -10%

Results for Cc1ccc(CNCCCn2cnc3c(OCc4ccccc4)ncnc32)o1 ?
TDP1 cell CPT: inconclusive; TDP1 cell noCPT: inconclusive; ClpP mod: -1%

Results for Cc1nn(C)c(C(=O)NNC(=O)NC2CCCCC2)c1Cl ?
TDP1 cell CPT: 2%; TDP1 block: 4%; TDP1 cell noCPT: -6%; ClpP mod: 2%

Results for COc1ccc(CCNC(=O)c2ccc(CS(=O)(=O)c3ccc(C)cc3)o2)cc1OC ?
TDP1 cell CPT: inconclusive; TDP1 block: 0%; TDP1 cell noCPT: 15µM*!; ClpP mod: 1%

How did CC1CCCCN1CC(=O)Nc1ccccc1Sc1ccccc1 (configuration not stated) do in these assays?
TDP1 cell CPT: inconclusive; TDP1 block: 3%; TDP1 cell noCPT: inconclusive; ClpP mod: -1%

Results for Cc1ccc(NC(=O)c2cc(N3CCOCC3)nc3ccccc23)cc1 ?
TDP1 cell CPT: 23µM*; TDP1 block: -8%; TDP1 cell noCPT: inconclusive; ClpP mod: -13%
